In PubChem BioAssay AID588398 (Broad Institute, 2011):
Among all 1,200 compounds or so, about 110 (9.2%) were called active. Inconclusive results (about 8%) are left out.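 The calls were made as follows: active = pathway reporter half-maximal dose under half the control reporter's, or control reporter unaffected while pathway reporter is inhibited; inconclusive = either signal flat at 30 to 70% inhibition or poorly fitted; inactive = the rest.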 These entries were drawn from the full list. Entries with a potency or affinity are not part of this list.

Experiment: LMP1 TES1 pathway selectivity over dsRED control – imaging, HEK293T, dual-color eGFP/dsRED, cherry-picks, selectivity assay for LMP1 NF-kB inhibitor project, dose response (AID 588398);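 also: 0% = median of neutral control wells and -100% = median of MG132 positive control wells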
Conditions: 48 h; HEK293T Tet-On dsRED counter-screen channel, at 19.5 µM (top of the series); activity change, negative = inhibition: at the top concentration

Compound | activity change, negative = inhibition | outcome
Cc1sc2ncnc(N3CCC(C(=O)Nc4ccccc4C(C)(C)C)CC3)c2c1C | -6.18% (inactive) | 
Cc1cccc(NC(=S)N=Nc2c(O)n(C)c3ccc(S(=O)(=O)N4CCOCC4)cc23)c1 | 20.2% (inactive) | 
C=CCn1c(O)c(N=NC(=S)Nc2ccccc2C)c2cc(S(=O)(=O)N3CCOCC3)ccc21 | 43.7% (inactive) | 
CN1C(=O)C(CC(=O)NC2CCCCC2)SC1=Nc1ccccc1 (stereo not drawn) | -4.39% (inactive) | 
COc1ccc(-c2ccc3c(c2)S(=O)(=O)c2cccc(C(=O)NCc4cc(C)oc4C(F)(F)F)c2C3=O)cc1OC | 6.54% (inactive) | 
Cc1ccc(C(=O)Nc2cccc(C(F)(F)F)c2)cc1NC(=O)c1ccno1 |  | inactive
CCOc1ccc(/C=N/Nc2cc(N3CCOCC3)ncn2)c(O)c1 | -12.3% (inactive) | 
COc1cccc(C(=O)Nc2nc3ccccc3[nH]2)c1 | 31.9% (inactive) | 
Cn1cccc1CC(=O)NNC(=S)Nc1ccccc1Cl | -1.27% (inactive) | 
COC(=O)C1=C(C)N(CCCC(=O)O)C(=O)NC1c1cccc(Cl)c1Cl (stereo not drawn) | -6.66% (inactive) | 
COc1cc2cc(C(=O)N3CCN(c4ccccc4OC)CC3)[nH]c2cc1OC | 0.636% (inactive) | 
O=C(Nc1cccc(C(=O)O)c1)Nc1ccccc1Cl | 25.4% (inactive) | 
CCN(C(=O)c1cccc(NC(=O)c2ccccc2)c1)C1CCCCC1 | 56.7% (inactive) | 
N=c1c(-c2nc3ccccc3[nH]2)cc(C(=O)c2cccs2)nn1-c1ccccc1 | 18.5% (inactive) | 
CCCCCC(=O)N1CCN(c2ccc(C(C)=O)cc2F)CC1 | 12.2% (inactive) | 
Cc1ccc(-c2csc(=Nc3cccnc3)n2CCCn2ccnc2)cc1C | -85.9% (inactive) | 
COc1cc(/C=C(\C#N)c2ccccn2)ccc1OCc1ccccc1Cl | 9.75% (inactive) | 
Cc1cc(/C=C2\Cc3ccccc3C2=O)c(C)n1-c1ccccc1 | 30.7% (inactive) | 
CCCCNC(=S)Nc1ccc([N+](=O)[O-])cc1 | -9.38% (inactive) | 
CC(=O)NC(CCS(C)(=O)=O)C(=O)Nc1ccc(Cl)c(Cl)c1 (stereo not drawn) | -4.89% (inactive) | 
C=C1C(=O)C2=CC1CCC(=O)C1(C)CCC(OC(C)=O)C(C)(C)C1CC2O (stereo not drawn) | -98.8% (inactive) | 
O=C(NCC1CCOCC1)c1ccc(OC2CCN(Cc3ccccn3)CC2)cc1 | 14.1% (inactive) | 
CCc1ccc(/C=N/NC(=O)c2ccccn2)cc1 | -0.532% (inactive) | 
Cc1ccsc1-c1nc(CSCC(=O)N2CCN(c3ccccc3)CC2)c(C)o1 | 44.4% (inactive) | 
CCCSc1nc2cc(S(=O)(=O)N3CCOCC3)ccc2n1CC | 19.4% (inactive) | 
CC(C)OCCCNC(=O)C1CCC(CNS(=O)(=O)c2ccccc2)CC1 (stereo not drawn) | -9.46% (inactive) | 

Compound | activity change, negative = inhibition | outcome
NC1=NC(=O)NC1(c1ccccc1)c1ccccc1 | 2.06% (inactive) | 
Cc1cc(=S)[nH]c2ccccc12 | 3.44% (inactive) | 
CCOCCCn1c(=S)[nH]c2ncccc2c1=O | -10.1% (inactive) | 
C=CCn1c(O)c(N=NC(=S)Nc2cccc(C)c2)c2ccccc21 | 18.7% (inactive) | 
Cn1nc(-c2ccc(N3CCOCC3)c(NS(=O)(=O)c3ccccc3)c2)c2ccccc2c1=O | 24.4% (inactive) | 
C(=N\Nc1nc2ccccc2[nH]1)/c1cccc2nccnc12 | 30.3% (inactive) | 
COc1cccc(/C=N/Nc2nc3ccccc3[nH]2)c1O | -89.9% (inactive) | 
CCN(CC)c1ccc(/C=N/NC(=O)c2ccc3nc[nH]c3c2)c(O)c1 | -65.3% (inactive) | 
CCN(CC)S(=O)(=O)c1ccc(N/N=C/c2ccc(O)cc2O)nc1 | -89.9% (inactive) | 
Cc1ccc(/C=C/c2nc3ccccc3c(=O)[nH]2)cc1 | -9.47% (inactive) | 
CCN(CC)c1ccc(NC(=O)c2cccc(F)c2)c(C)c1 | 163% (inactive) | 
Cc1cc(C)cc(C(=O)NCCC(=O)NCc2cc(=O)n(C)c(=O)n2C)c1 | 15.2% (inactive) | 
O=C(CSc1nnc(-c2cccc(S(=O)(=O)N3CCOCC3)c2)n1C1CCCCCC1)NCc1ccccc1 | 20.6% (inactive) | 
CN(C)CC(C)(C)CNS(=O)(=O)c1ccc(OC(F)(F)F)cc1 | 13.2% (inactive) | 
COc1ccc2[nH]c3c(=O)n(CCCCC(=O)N4CCC(C(N)=O)CC4)c(=S)[nH]c3c2c1 | 21.2% (inactive) | 
COc1ccc2cc(C(N)=O)/c(=N\NC(=O)c3ccccc3)oc2c1 | -14.7% (inactive) | 
CN(C)/C=C/C(=O)c1ccc2noc(-c3ccccc3)c2c1 | -15.5% (inactive) | 
N#Cc1c(NC(=O)CCCC(=O)O)sc2c1CCCCC2 | 9.82% (inactive) | 
CC(C)[C@H](N[C@@H](C)c1ccccc1)c1c(O)ccc2ccccc12 | -4.13% (inactive) | 
CC(=O)c1c(C)[nH]c(C(=O)Nc2ccc(C)cn2)c1C | 39.2% (inactive) | 
COc1ccc(Nc2oc(COc3ccccc3OC)nc2C#N)cc1 | 20.2% (inactive) | 
COc1cc2nc(NC(=O)c3ccco3)sc(=O)c2cc1OC | -12.1% (inactive) | 
CCOC(=O)C1=C(C)N(C)C(=O)NC1c1ccccc1OC (stereo not drawn) | 14.8% (inactive) | 
O=C(Nc1cc(S(=O)(=O)N2CCOCC2)ccc1Cl)c1ccncc1 | 8.81% (inactive) | 
O=C1C2CCCN2c2ccc(S(=O)(=O)N3CCOCC3)cc2N1Cc1ccccc1F (stereo not drawn) | -10.2% (inactive) | 
CCn1nc(C(=O)Nc2nc(-c3ccccn3)cs2)c2ccccc2c1=O | 13.2% (inactive) | 

Compound | activity change, negative = inhibition | outcome
COc1ccc(C2CC(C(F)(F)F)n3ncc(C(=O)NCc4cccnc4)c3N2)cc1OC (stereo not drawn) | 3.54% (inactive) | 
C=CCN=C1NN=C(c2cc(C)n(CCOC)c2C)CS1 | 5.31% (inactive) | 
Cc1cccc(C)c1NC(=O)CN(C)CC(=O)Nc1ccccc1Oc1ccccc1 | 13.9% (inactive) | 
Cc1sc2nc(SCC(=O)OC(C)C)n(C)c(=O)c2c1C | 25.6% (inactive) | 
O=C(c1ccc(Cl)cc1)N1CCN(CCOc2ccccc2)CC1 | 8.86% (inactive) | 
Cc1cccc(Cn2cc(SCC(=O)Nc3nccs3)c3ccccc32)c1 | 20.8% (inactive) | 
O=C(CSc1nc2ccccc2c(=O)n1CCCN1CCOCC1)Nc1ccc(Br)cc1 | 0.76% (inactive) | 
O=C(Cn1cc(CNC(=O)C2CCCCC2)nn1)Nc1cc(C(F)(F)F)ccc1Cl | -3.45% (inactive) | 
COc1ccc(NC(=O)c2cc3ccccc3oc2=O)cc1 | 2.5% (inactive) | 
COc1ccc(C(=O)Nc2cccc(C(=O)N/N=C/c3ccc(OC)cc3OC)c2)cc1 | 11.3% (inactive) | 
COc1cc(NC(=S)N2CCN(CCO)CC2)cc(OC)c1 | -3.32% (inactive) | 
CCCc1nc(SCC(=O)NCc2ccco2)c2c(=O)n(C)c(=O)n(C)c2n1 | -8.24% (inactive) | 
Oc1c(N=NC(=S)Nc2ccccc2F)c2ccccc2n1Cc1ccccc1F | 78.1% (inactive) | 
O=C1C=Cc2cccc3ccc(O)c1c23 | -25.7% (inactive) | 
COc1ccc(OC)c(CCNC(=O)CCn2nc(C)c3c(C)n(-c4ccccc4)nc3c2=O)c1 | 33% (inactive) | 
COc1cc(/C=C2/SC(=S)N(Cc3ccccc3)C2=O)ccc1OCC(=O)O | 3.87% (inactive) | 
CCc1ccc(/C=C2\SC(=S)N(CCCC(=O)NC3=NCCS3)C2=O)cc1 | 3.24% (inactive) | 
Cc1ccc(C2=C/C(=C\c3cccnc3)C(=O)O2)cc1 | -0.215% (inactive) | 
CC1S/C(=C(\C#N)C(=O)NCc2ccco2)N(Cc2ccco2)C1=O (stereo not drawn) | 11.3% (inactive) | 
O=C(O)CN1C(=O)/C(=C\c2ccccc2OCc2ccc(Cl)cc2Cl)SC1=S | 21% (inactive) | 
O=C(CCCN1C(=O)/C(=C/c2ccccc2Cl)SC1=S)NNC(=O)c1ccccc1Cl | 7.28% (inactive) | 
CCCC(C)NC(C)C(=O)NC1CCCC1 (stereo not drawn) | -5.26% (inactive) | 
COc1ccc(C(=O)Nn2c(SCC(=O)NCc3ccco3)nc3ccccc3c2=O)cc1 | 11.7% (inactive) | 
O=C(Nc1ccc(Br)cc1)C1CC(O)CN1C(=O)OCc1ccccc1 (stereo not drawn) | -3.55% (inactive) | 
CCOc1ccc(NC(=O)CCc2nnc3ccc(N4CCC5(CC4)OCCO5)nn23)cc1 | 13.6% (inactive) | 
COc1ccc(N2CCN(c3ncnc4c3[nH]c3ccccc34)CC2)cc1 | 5.9% (inactive) | 

Compound | activity change, negative = inhibition | outcome
CC1(C)CN(Cc2ccccc2)C(=O)[C@H]1CC(=O)Nc1ccccc1 | 5.59% (inactive) | 
CC(=O)c1ccccc1OCC(=O)Nc1cccc(S(=O)(=O)N2CCCC2)c1 | 2.44% (inactive) | 
Cc1ccc(C(=O)Nc2cccc(C(F)(F)F)c2)cc1Nc1ncnc2nc[nH]c12 | -99.5% (inactive) | 
CC(=O)Nc1ccc(C=NNc2nnc(NN=Cc3ccc(NC(C)=O)cc3)c3ccccc23)cc1 | 9.1% (inactive) | 
Cc1ccnc(NC(=O)c2cccc(NC(=O)c3ccc(Cl)c(Cl)c3)c2)c1 | 20.3% (inactive) | 
COc1ccc(NC(=O)COC(=O)/C=C/c2ccc(OC)c(S(=O)(=O)N3CCOCC3)c2)cc1 | 10.3% (inactive) | 
COc1ccc(C=C2CS(=O)(=O)CC(=Cc3ccc(OC)cc3)C2=O)cc1 | -98.7% (inactive) | 
COC(=O)[C@@]1(Cc2ccccc2)[C@H]2C(=O)N(Cc3ccccc3)C(=O)[C@H]2[C@H]2CN=C(SCc3ccc(Cl)cc3)N21 | -98.9% (inactive) | 
CCOc1ccc(NC(=S)N=Nc2c(O)[nH]c3ccccc23)cc1 | 53.1% (inactive) | 
CC(NC(=O)CNC(=O)OCc1ccccc1)C(=O)N1CC(O)CC1C(=O)OCc1ccccc1 (stereo not drawn) | 0.54% (inactive) | 
CCN1CCN(Cc2ccc(NC(=O)c3ccc(C)c(NC(=O)c4cccc5[nH]ccc45)c3)cc2C(F)(F)F)CC1 | -39.3% (inactive) | 
Cc1ccc(C)c(Cn2c(O)c(N=NC(=S)Nc3ccccc3F)c3ccccc32)c1 | -7.63% (inactive) | 
COc1cc(OC)cc(-c2cc3nc(C)c(CCC(=O)O)c(C)n3n2)c1 | 2.12% (inactive) | 
O=C(C[n+]1ccccc1)N/N=C/c1ccc(O)cc1 | -1.14% (inactive) | 
C#CCN(C[C@@H]1[C@@H](OC(=O)NCc2ccccc2F)[C@@H](OC(=O)NCc2ccccc2F)Cn2c(=O)ccc(=O)n21)S(=O)(=O)c1ccc(C)cc1 | -99% (inactive) | 
Cc1ccc(-n2c(=O)c3c(c4cc(C)ccc4n3C)n(CC(=O)NCC3CCCO3)c2=O)cc1 (stereo not drawn) | 1.42% (inactive) | 
Cc1ccnc(NC(=O)c2ccc(OCC3CCCO3)cc2)c1 (stereo not drawn) | 30.4% (inactive) | 
CCOc1ccc(C(=O)NC(=S)N(Cc2ccccc2)Cc2ccccc2)cc1 | 7.66% (inactive) | 
O=C(Nc1cc(Cl)ccc1Cl)C1Cc2ccccc2O/C1=N\O (stereo not drawn) | -18.5% (inactive) | 
CCOC(=O)c1sc2nc(C)nc(NCc3ccccc3)c2c1C | 42.5% (inactive) | 
COc1ccc(CN2C(=O)c3cccnc3C2Nc2cc(Cl)ccc2OC)cc1 (stereo not drawn) | 22.8% (inactive) | 
CCC(=O)NC(c1cc(Cl)c2cccnc2c1O)C1CC1 (stereo not drawn) | -92.9% (inactive) | 
CCC(=O)NC(c1ccc(C)cc1)c1cc(Cl)c2cccnc2c1O (stereo not drawn) | 0.319% (inactive) | 
CC(=O)NC(c1ccc(Cl)cc1Cl)c1ccc2cccnc2c1O (stereo not drawn) | -95.7% (inactive) | 
CN(C)S(=O)(=O)c1ccc(Cl)c(C(=O)NCCNC(=O)c2cc(S(=O)(=O)N(C)C)ccc2Cl)c1 | 24.3% (inactive) | 
